Data on 64 molecules can be found in PubChem BioAssay AID430 (Sanford-Burnham Center for Chemical Genomics, 2006).

In all, about 63,000 compounds went through this assay and about 1,100 (1.7%) were called active. Rule as the data show it: active = cytotoxicity above about 50%; inactive = the rest. This excerpt belongs to a sample that is enriched for actives. Results with a measured potency or affinity are listed apart.

A short description of this test: HPDE-C7 pancreatic duct cell viability loss – fluorescence, HTS (AID 430).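 Also: cells exposed to compound for 48 hours before viability readout; 0% = vehicle and 100% = reference cytotoxic drug.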 The conditions noted are these: HPDE-C7 pancreatic duct cells viability, at 10 µM, active compounds read high.
In the case of `COc1ccc(CC(NC(C)=O)C(=O)N2CCN(C(=O)Nc3ccc(Cl)cc3)CC2)cc1OC` (centres undefined), the cytotoxicity was 4.9% (inactive).
In the case of `CC(=O)C1=C(C)OC(N)=C(C#N)C1c1ccco1` (centres undefined), the cytotoxicity is -2.2% (inactive).
For `COC(=O)c1c(-c2ccc(F)cc2)noc1N` the value was -23.1% (inactive).
To `O=C(O)CC1C(=O)NCCN1C/C=C/c1ccccc1` (centres undefined) belongs -5.3% (inactive); to `O=C(O)c1ccccc1NS(=O)(=O)c1cccc2cccnc12`, 21.6% (inactive); to `Cn1c(NCC(O)c2ccccc2)nc2c1c(=O)n(Cc1ccc(Cl)cc1)c(=O)n2C` (centres undefined), 53.2% (active).
For `O=c1[nH]c2ccc(Cl)cc2c(-c2ccccc2)c1N1CCOCC1` the value was 0.9% (inactive).
`CCOC(=O)C1=C(C)NC(C)=C(C(=O)OCC)C1C(=O)OCC(=O)N1CCC(C)CC1`: the cytotoxicity is 0% (inactive).
With `CCOC(=O)C(C)Sc1nc(-c2cccs2)ccc1C#N` (centres undefined), the cytotoxicity was 59.2% (active).
For `COc1ccc(CCNc2nnc(Sc3nnnn3-c3ccccc3)s2)cc1OC` the value was 53.9% (active).
For `COc1ccc(CCNS(=O)(=O)c2cccc(S(=O)(=O)N3CCCC3)c2)cc1OC`, the cytotoxicity was -3.9% (inactive).
For `COC(=O)c1[nH]c2c(c1C)C(=O)CC(c1cc(OC)ccc1OC)C2` (centres undefined) the value was 31.5% (inactive); for `COC(=O)c1ccccc1NC(=O)c1nc2nc(C)cc(C)n2n1`, 8.9% (inactive); for `C=C(C)COc1ccc(-c2nc(N)ncc2Oc2ccccc2OC)c(O)c1`, 0.9% (inactive).
Consider `COc1ccccc1S(=O)(=O)Cc1ccc(C(=O)N2CCN(c3cccc(Cl)c3)CC2)o1`, for which the cytotoxicity is 60.8% (active).
For `CCN(CC)c1ccc2cc(-c3nc4ccccc4n3C)c(=O)oc2c1` the value was 67% (active).
For `CC[C@@H](C)[C@H](NC(=O)OC(C)(C)C)c1nnc(S(=O)(=O)Cc2cc(C)ccc2C)o1` the value was 58.1% (active); for `CCN(CC)S(=O)(=O)c1cccc(C(=O)N2CCCCC2)c1`, 1.9% (inactive); for `CCOC(=O)c1cn(CC)c2ccc(S(=O)(=O)N3CC(C)CC(C)C3)cc2c1=O` (centres undefined), -2% (inactive).
For `O=C1CCC(=O)N1CC(=O)N1c2ccccc2Sc2ccccc21` the value was -7.4% (inactive); for `O=C(NC1CCN(C(=O)N2c3ccccc3Sc3ccccc32)CC1)c1ccco1`, -12.6% (inactive).
In the case of `COCCNC(=O)c1cnn2c(C(F)(F)F)cc(-c3ccc4c(c3)OCO4)nc12`, the cytotoxicity is 4.1% (inactive).
For `C=CCOc1nc2c(c(=O)n(C)c(=O)n2C)n1Cc1ccc(Cl)cc1Cl` the value was -22.3% (inactive); for `O=C(CN1CCN(c2ccccc2)CC1)Nc1nnc(-c2ccccc2)s1`, 7.8% (inactive).
For `COc1cccc(Oc2cnc(N)nc2-c2ccc(OC)cc2O)c1` the value was 52% (active); for `Cc1c(C(=O)O)[nH]c2c1C(=O)CC(c1ccccc1)C2` (centres undefined), -12.1% (inactive); for `COc1cccc(N2CCN(C(=O)CCn3c(=S)[nH]c4cc5c(cc4c3=O)OCO5)CC2)c1`, -14.3% (inactive).
To `CC(=O)Nc1ccc(S(=O)(=O)N2CCC(c3nc4ccccc4[nH]3)CC2)cc1` belongs 6.7% (inactive); to `CCOC(=O)c1sc2nc(NC(=O)C(C)(C)C)sc2c1C`, 1.8% (inactive); to `COC(=O)/C(=C1/Oc2cc(C)oc(=O)c2S1)C(F)(F)F`, 76.7% (active).
As for `O=C(CSc1nnc(C2COc3ccccc3O2)o1)N1CCCc2ccccc21` (centres undefined), the cytotoxicity was -5.7% (inactive).
In the case of `CCCN1CN(Cc2ccco2)c2nc3ccccc3n2C1`, the cytotoxicity was -15.1% (inactive).
For `COc1ccccc1NC(=O)c1cc(S(=O)(=O)N2CCC3(CC2)OCCO3)ccc1F` the value was 4.8% (inactive).
To `CC(C)=CC(=O)Nc1ccccc1C(N)=O` belongs 3.7% (inactive); to `CC(C)OCCCNC(=O)c1c(N)n(/N=C/c2ccccn2)c2nc3ccccc3nc12`, 28.4% (inactive); to `CC(C)Oc1ccccc1C1CC(=O)Nc2cc3c(cc21)OCCO3` (centres undefined), 56.4% (active).
For `Cc1nn(-c2ccc(F)cc2F)c2c1-c1nc(N3CCCC3)ncc1CC2`, the cytotoxicity was 3.8% (inactive).
As to `C=CCn1c(N)c(C(=O)NCc2ccco2)sc1=S`, the cytotoxicity is 2.4% (inactive).
On to `O=C(c1cnc2n(c1=O)CCS2)N1CCN(c2ccc(Cl)c(Cl)c2)CC1`, for which the cytotoxicity is -3.5% (inactive).
To `Oc1ccc(-c2nc(-c3ccc(O)c(O)c3)cs2)cc1` belongs 73.5% (active); to `O=C(Cc1ccc(Cl)cc1)Nc1ccccc1CO`, -8.9% (inactive); to `O=C(CC(SCCO)c1ccc2c(c1)OCO2)c1ccco1` (centres undefined), 1.4% (inactive).
To `N#CCCn1cc(C(CC(=O)c2ccc(Br)cc2)C(=O)O)c2ccccc21` (centres undefined) belongs -21.4% (inactive); to `COc1ccc(-c2nnc3n2N=C(c2ccccc2)CS3)cc1OC`, -2.9% (inactive).
For `Cc1cc(C)c2ccc(C)[n+]([O-])c2c1O` the value was -4.9% (inactive); for `O=C(Cn1ncc2c(=O)oc3ccccc3c21)N1CCc2ccccc2C1`, -15.7% (inactive); for `Cc1cc(C)n(-c2ccc(C(=O)Nc3ccccc3N3CCOCC3)cc2)n1`, -4.1% (inactive).
For the molecule `CCn1c(-c2c[nH]c3ccccc23)n[nH]c1=S`, the cytotoxicity was 6.5% (inactive).
For `CCn1c(C(C)NC(=O)c2ccc(OC)c(OC)c2)nc2ccccc21` (centres undefined) the value was 5.7% (inactive).
For `CCOC(=O)CNC(=O)C(Cc1ccccc1)NS(=O)(=O)c1cccs1` (centres undefined) the value was 2.5% (inactive); for `CCOC(=O)N1CCN(C(=O)C2CCCN(S(C)(=O)=O)C2)CC1` (centres undefined), 2.7% (inactive).
To `CC(C)Oc1ccccc1C1CC(=O)Nc2cc3c(cc21)OCO3` (centres undefined) belongs 39.1% (inactive).
Turning to `COC(=O)c1nc2nc(C)cc(C(F)(F)F)n2n1`, the cytotoxicity was -8.4% (inactive).
To `CCCc1nc(N2CCOCC2)c(C#N)c2c1CCCC2` belongs -18.8% (inactive); to `CCC1CCCCN1c1nc(-c2cccc(OC)c2O)nc2ccccc12` (centres undefined), -2.8% (inactive); to `CN1CCN(CCCN2c3ccccc3Sc3ccc(Cl)cc32)CC1`, 75% (active).
For `CCOC(=O)C1=C(c2ccccc2)NC(SCC(=O)Nc2ccccc2C)=C(C#N)C1c1ccco1` (centres undefined) the value was 32.9% (inactive); for `CCOC(=O)Nc1ccc2c(c1)N(C(=O)CN1CCN(C)CC1)c1ccccc1S2`, 5.2% (inactive).
Consider `CCCOc1ccc(C2C(=O)N(C3CCCCC3)CC(=O)N2CCC)cc1OC` (centres undefined), for which the cytotoxicity was -24.3% (inactive).
To `OC(Cn1ccnc1)c1ccc(Cl)cc1Cl` (centres undefined) belongs -4.5% (inactive); to `O=C(OCc1nc2ccccc2s1)C1CCN(C2=NS(=O)(=O)c3ccccc32)CC1`, 1.1% (inactive); to `COc1cccc(N2CC(O)=C(c3nc4ccccc4c(=O)[nH]3)C2=N)c1`, 54.2% (active).
For `CCc1nnc(NC(=O)c2cnccn2)s1` the value was -17.9% (inactive); for `COc1ccc(C(=O)Oc2cccnc2)cc1OC`, -11.9% (inactive).
